Rab9 promoter act: activators of Rab9 promoter; Huh7 Rab9 promoter-luciferase reporter, luminescence, 24 h; Potency, µM (top dose mostly 9.22 µM), inactives show top-dose activation, negative = inhibition, most hits filed as activators; 320,000 compounds, 2.8% hits; also: % of control where 0% means no effect; nearly all actives have a fitted effect of over 60% in size
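Steps: seed 1500 Huh7 Rab9-luc cells per well, rest 2 h at 37 °C; add compound in DMSO; incubate 24 h; add luciferase reagent, 10 min ambient; read luminescence.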
ELG1 genotox: inducers of genotoxicity in HEK293T ELG1-luciferase cells; Potency, µM (titrated, usually from 46 µM), without a hit: top-dose activity change, positive = activation, most hits filed as activators; 330,000 compounds, 1.3% hits; HEK293T ELG1-luciferase reporter, luminescence, 16 h; AID 504466; also: % of control where 0% means no effect; nearly all actives have a fitted effect of over 60% in size
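DMSO vehicle served as control against compound-treated ELG1-luciferase HEK293T cells; exposure lasted 16 hr at 37 °C and 5% CO2, followed by ONE-Glo luminescence detection after 30 min.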
SMN2 splice enh: increases expression of the SMN2 splice variant | HEK293 SMN2-luciferase splicing reporter, luminescence, 30-36 h | Potency, µM (titrated, usually from 46.1 µM), for the others: at the top dose activity change, positive = activation, actives largely listed as activators | 210,000 compounds, 2.8% hits | AID 1458; also: % of control where 0% means no effect; nearly all actives have a fitted effect of over 55% in size
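qHTS luciferase splicing reporter: luminescence rises when SMN2 exon 7 is included in transfected HEK293 cells. Compound exposure lasted 30-36 h at 37C, with 4.5 mM final sodium butyrate as control, followed by a ONE-Glo read.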
NPC1 promoter act: activates the NPC1 promoter. Huh7 NPC1 promoter luciferase reporter, 24 h. Potency, µM (series often up to 9.22 µM), for inactives: at the highest dose activation, most hits filed as activators. 320,000 compounds, 2.4% hits. AID 485313; also: % of control where 0% means no effect; nearly all actives have a fitted effect of over 60% in size
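Compounds in DMSO were transferred onto Huh7 NPC1-luciferase reporter cells pre-incubated 2 h; after 24 h at 37 °C, Amplite reagent was dispensed and luminescence recorded 10 min later.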
FLuc modulator: firefly luciferase modulation, counter-screen for miR-21 project; P08659; purified FLuc, Km substrates, luminescence inhibition; Potency, µM (top dose mostly 57.5 µM), for inactives: at the highest dose activity change, negative = inhibition, usual class: inhibitors; 360,000 compounds, 6.9% hits;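 also: plate controls were vehicle for no effect and reference inhibitor for full effect; nearly all actives have a fitted effect of over 55% in size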
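Biochemical qHTS of compounds, final roughly 60 µM downward over six points, against 10 nM purified firefly luciferase using Km concentrations of substrates (10 uM D-luciferin, 10 uM ATP) in Tris acetate pH 7.5 buffer; luminescence output.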
ELG1 repair inh: blocks ELG1-dependent DNA repair in HEK293T cells; HEK293T ELG1-luciferase reporter, luminescence, 16 h; DNA damage induced by 5-fluorouridine; Potency, µM (top dose mostly 46.1 µM), without a hit: at the top dose activity change, negative = inhibition, usual class: inhibitors; 330,000 compounds, 2.3% hits; also: % is scaled to controls: 0 for no effect and ±100 for the full control effect; nearly all actives have a fitted effect of over 55% in size
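In this reporter screen, reduction of luminescence relative to DMSO vehicle indicated activity. Compounds and 5-fluorouridine were added together to 2,000 cells per well, incubated for 16 hr at 37 °C, then developed with ONE-Glo.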
ELG1 FLuc counter: luciferase inhibition in cell-free luciferin readout for ELG1 hits; shares compounds with ELG1 repair inh; cell-free firefly luciferase luminescence counter-screen, ViewLux; Potency, µM (series often up to 46.1 µM), without a hit: at the top dose activity change, negative = inhibition, hits mostly inhibitors; 350 compounds, 3% hits; AID 624247; also: % is scaled to controls: 0 for no effect and ±100 for the full control effect
ELG1-Luc inh: human ELG1 repair inhibition, luciferase-tagged ELG1 confirmation | Potency, µM (top dose mostly 46.1 µM), inactives show top-dose activity change, negative = inhibition, actives largely listed as inhibitors | shares compounds with ELG1 repair inh | HEK293T ELG1-luciferase levels, luminescence; cells co-treated with 5-fluorouridine | 670 compounds, 68% hits | AID 624248; also: % is scaled to controls: 0 for no effect and ±100 for the full control effect; nearly all actives have a fitted effect of over 55% in size
ELG1-Luc MMS: inhibits ELG1-dependent repair under MMS stimulation in HEK293T cells; 670 compounds, 53% hits; HEK293T luciferase-tagged ELG1 level, MMS stimulated; shares compounds with ELG1 repair inh; AID 624249; Potency, µM (doses to about 46.1 µM), for inactives: top-dose activity change, negative = inhibition, hits mostly inhibitors; also: % is scaled to controls: 0 for no effect and ±100 for the full control effect; nearly all actives have a fitted effect of over 60% in size
ELG1 5FU viab: confirmation of ELG1 repair inhibitors: viability with 5FU; AID 624250; 670 tested, under 10 active; shares compounds with ELG1 repair inh; Potency, µM (doses to about 46.1 µM), for the others: top-dose activity change, negative = viability loss, actives largely listed as cytotoxic; cell viability with 5-FU, ELG1-dependent repair;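 also: ELG1-luc HEK293T cells cotreated with 5-fluorouridine at 10 µM final; viability measured 16 h after compound addition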
ELG1 MMS cell: confirmation of ELG1 repair inhibitors: viability with MMS. shares compounds with ELG1 repair inh. Potency, µM (series often up to 46.1 µM), inactives show top-dose activity change, negative = viability loss, most hits filed as cytotoxic. Cell viability with MMS, ELG1-dependent DNA repair. 670 compounds, 33% hits;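 also: ELG1-luc HEK293T cells co-treated with 10 µM MMS; viability read 16 h after compound addition; % is scaled to controls: 0 for no effect and ±100 for the full control effect; nearly all actives have a fitted effect of over 60% in size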
ELG1 unstim viab: unstimulated viability counter-screen for ELG1 repair hits. cell viability counter-screen, unstimulated, luminescence. shares compounds with ELG1 repair inh. AID 624252. Potency, µM (doses to about 45.9 µM), without a hit: at the highest dose activity change, negative = loss of viability, usual class: cytotoxic. 900 compounds, 8% hits;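 also: compound exposure lasted 16 hours before reading; % is scaled to controls: 0 for no effect and ±100 for the full control effect; nearly all actives have a fitted effect of over 55% in size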
FLuc enzyme: firefly luciferase inhibition counter-screen; Potency, µM (top dose mostly 57.5 µM), without a hit: at the top dose activity, negative = inhibition, actives largely listed as inhibitors; 350 compounds, 10% hits; purified firefly luciferase, luminescence counter-screen; shares compounds with ELG1 repair inh; also: % is scaled to controls: 0 for no effect and ±100 for the full control effect
* hit, by the source's call; u = inconclusive; x = not tested or not shown; [ ] = dose if it differs, or a comment. Sampled rows, rich in hits. Any-hit rate of the full collection: about 9.3%. Calls follow the shape of the dose curve; as a rule, active = well fitted curve in the direction sought with a large enough effect; inconclusive = small, poorly fitted or top-dose-only effect, or another doubt; inactive = no such curve, though single readings can be large; an effect the other way counts as inactive or inconclusive. Potency is read from the fitted curve at half-maximal effect.

SMILES	Rab9 promoter act	ELG1 genotox	SMN2 splice enh	NPC1 promoter act	FLuc modulator	ELG1 repair inh	ELG1-Luc inh	ELG1-Luc MMS	ELG1 5FU viab	ELG1 MMS cell	ELG1 unstim viab	others
CCn1cc(C(=O)N2CCN(c3cc(Cl)ccc3C)CC2)c(=O)c2cc(S(=O)(=O)N3CCCCC3)ccc21	x	x	10%	x	-12%	x	x	x	x	x	x
CCCCn1c(N)c(-c2nc3ccccc3o2)c2c([N+](=O)[O-])nn(CC)c(=O)c21	-3%	7%	-8%	-5%	0%	2.1µM*	1µM*	16%	u	-1%	-6%
CN(C(=O)c1ccco1)c1nc2c(s1)CCCC2	0.89µM*	u	14µM*	0.71µM*	2.4µM*	u	x	x	x	x	x
CC(C)NC(=O)Nc1cccc2c1O[C@H](CN(C)C(=O)Nc1ccc(C(F)(F)F)cc1)[C@@H](C)CN([C@H](C)CO)C2=O	x	-1%	x	x	x	1.3µM*	2.2µM*	15%	u	4%	-2%
N#C/C(=C\c1ccc2c(c1)OCCO2)C(=O)NC1CCCCC1	5%	u	x	-3%	4.8µM*	u	x	x	x	x	x
O=C(CNc1ccc2c(c1)OCO2)N/N=C\c1ccccc1Cl	-5%	0%	1%	0%	u	-1%	x	x	x	x	x
COc1cccc(NC(=O)c2ccc(CNS(=O)(=O)c3ccc4c(c3)C(C)(C)C(=O)N4C)cc2)c1	x	x	x	x	-4%	x	x	x	x	x	x
CN(C)S(=O)(=O)c1cccc(NC(=O)c2ccc3nccnc3c2)c1	-2%	-14%	x	1%	u	u	x	x	x	x	x
Cc1ccc(C2=NOC(=O)/C2=C\c2ccc(C)o2)cc1	0%	u	x	18%	u	u	x	x	x	x	x
CC(=O)c1ccc(OCc2cc(C(=O)N(C)C3CCOC3)no2)cc1 (stereo unspecified)	2%	3%	x	8%	1%	0%	x	x	x	x	x
CCCCn1c(N)c(N(CCOC)C(=O)CSc2n[nH]c(-c3ccc(C)cc3)n2)c(=O)[nH]c1=O	-2%	2%	x	-4%	3%	3%	x	x	x	x	x
Cn1cccc1C(=O)OCC(=O)c1c[nH]c2ccccc12	x	u	x	x	x	u	x	x	x	x	-13%
NC(C(=O)O)c1cccc(O)c1 (stereo unspecified)	x	x	-10%	x	x	x	x	x	x	x	x
CC1CN(CC(=O)NCc2ccccc2)CC(C)O1 (stereo unspecified)	0%	3%	x	-10%	-1%	21%	x	x	x	x	x
CN(C)c1ccc(/C=C/c2ccc3ccccc3[n+]2[O-])cc1	x	x	x	x	x	x	x	x	x	x	13µM*	ELG1 FLuc counter=-63%;FLuc enzyme=0.092µM*
Cn1c(CN2CCOCC2)nc2cc(NC(=O)COc3ccc([N+](=O)[O-])cc3)ccc21	-9%	-9%	-37%	-8%	0%	u	x	x	x	x	x
COc1ccc(OC)c(NC(=O)CC(=O)Nc2ccc3nc4n(c(=O)c3c2)CCCCC4)c1	x	x	-18%	x	u	x	x	x	x	x	x
CC(=O)Nc1ccc(/C=C/c2sc3ccccc3[n+]2CCCCI)cc1	x	x	x	x	x	x	x	x	x	x	-18%
CCCCNC(=O)CCc1c(C)nc2nc(-c3cc(OC)cc(OC)c3)nn2c1C	9%	1%	24%	0%	0%	2.3µM*	u	1%	u	u	8%
COc1ccc(CCNC(=O)CCn2c(=O)c3ccccc3n(Cc3ccccc3)c2=O)cc1OC	x	x	1%	x	1%	x	x	x	x	x	x
Cc1ccc(Cn2ccnc2SCC(=O)NCc2ccc(F)cc2)cc1	x	x	x	x	-4%	x	x	x	x	x	x
COc1ccc(/C(N)=N/OC(=O)c2ccc([N+](=O)[O-])c(C)c2)cc1OC	-2%	-4%	-10%	-3%	u	-12%	x	x	x	x	x
COc1ccc(-c2nc(-c3ccc(Br)o3)no2)cc1	0.45µM*	1.2µM*	10µM*	0.63µM*	0.95µM*	u	x	x	x	x	x
O=C(CCCN1C(=O)/C(=C/c2cccs2)SC1=S)Nc1cc([N+](=O)[O-])ccc1O	0%	-1%	x	-6%	8%	7%	x	x	x	x	x
O=NN(CCc1ccncc1)c1ccc(OCc2ccccc2)cc1	-24%	3%	-50%	-31%	-4%	0.82µM*	u	2.8µM*	-2%	3.5µM*	-10%	ELG1 FLuc counter=6%;FLuc enzyme=-7%
CCc1nc2nc(C)cc(Nc3cc(Cl)ccc3OC)n2n1	x	x	-9%	x	-1%	x	x	x	x	x	x
COc1ccc(NC(=O)Cc2c(C)n(C(=O)c3ccc(Cl)cc3)c3ccc(OC)cc23)cc1	-4%	2%	x	0%	-1%	2.6µM*	18µM*	15%	u	-3%	-3%	ELG1 FLuc counter=22%;FLuc enzyme=2%

From PubChem BioAssay
